This is a sample that favours compounds with a hit; in the whole collection about 4.7% have one here.
D1 antag: human D1 dopamine receptor antagonism; P21728; HEK293 TREx D1 cells, calcium flux, dopamine EC80; active compounds read low; activity change, negative = inhibition, % at 10 µM; actives 3.2% (n = 360,000); AID 504652; in the data active = activity change below about -30%; note: % is set by controls: 0 for no effect and ±100 for the full control effect
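Inducible Hek293 Trex D1 cells (tetracycline, overnight, 30 C). Calcium dye 30–90 min RT. Antagonist mode: EC80 dopamine added after 180 s compound read.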
TRHR ag: agonists of human TRH receptor; TRHR cells, calcium flux fluo-8, FDSS agonist mode; activation, % at 2 µM; actives 0.18% (n = 360,000); AID 493084; note: 0% is about no effect
Target sequence (P34981 whole entry, looked up): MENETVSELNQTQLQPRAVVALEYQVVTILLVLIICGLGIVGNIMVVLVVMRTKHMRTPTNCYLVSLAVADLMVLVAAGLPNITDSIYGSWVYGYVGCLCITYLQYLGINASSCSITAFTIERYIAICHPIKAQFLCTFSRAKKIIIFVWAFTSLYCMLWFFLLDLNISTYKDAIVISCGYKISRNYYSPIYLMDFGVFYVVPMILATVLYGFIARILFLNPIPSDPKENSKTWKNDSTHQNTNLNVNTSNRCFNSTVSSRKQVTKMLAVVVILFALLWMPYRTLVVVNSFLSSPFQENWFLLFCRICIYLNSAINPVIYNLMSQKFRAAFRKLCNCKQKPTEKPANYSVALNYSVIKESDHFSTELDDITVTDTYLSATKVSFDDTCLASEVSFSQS
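Fluo-8-loaded TRHR cells; 10 s baseline, compound added, kinetic Ca2+ fluorescence read 1/s, agonist mode.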
D1 ag: activates the human D1 dopamine receptor. P21728. HEK293 T-REx D1 cells, calcium flux, agonist mode. activation, % at 2 µM. actives 1% (n = 360,000). AID 504660; note: 0% is about no effect
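Tetracycline-induced HEK293 TREx D1 cells, force-coupled to calcium signalling, were dye-loaded with a no-wash calcium kit. Compound was pin-added after a 10 s baseline. Fluorescence was read kinetically at 1 cycle/s for 180 s, with calcium rises flagged as agonism.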
TRHR PAM: allosteric enhancers of human TRH receptor; P34981; TRHR cells, fluo-8 calcium fluorescence, EC20 TRH enhancement; enhancement, % at 2 µM; actives 0.66% (n = 360,000); in the data active = enhancement above about 30%; note: 0% is about no effect
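Enhancer read-out: after compound pinning and an initial kinetic agonist-mode read, an EC20 of TRH (10 nM final) was injected and fluo-8 calcium signal (Ex 480/Em 530) followed at 1 s/cycle for 100 cycles in TRHR-expressing cells.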
D1 potentiator: enhances dopamine response at the human D1 receptor; HEK293 TREx D1 cells, calcium flux, dopamine EC20 potentiation; AID 504651; potentiation, % at 10 µM; P21728; actives 0.036% (n = 360,000); in the data active = potentiation above about 30%; note: 0% is about no effect
Starred values were filed as active, the others as inactive. Cut-off read from the data, not from the text of the source, unless noted: active = activation above about 30%; inactive = the rest.

SMILES | D1 antag | TRHR ag | D1 ag | TRHR PAM | D1 potentiator
O=c1cc(COc2ccc(Cl)cc2Cl)nc2scc(-c3ccccc3)n12 | -0.1 | -0.6 | 1.7 | 23.8 | -1.9
O=C(Nc1cccnc1)c1ccc(COc2ccccc2Br)cc1 | -69.3* | 0.4 | 5.5 | 10.0 | -3.0
O=C(NC1=NCCS1)c1ccccc1Cl | -7.5 | 0.0 | 2.2 | -1.8 | -4.3
O=C1C(c2cccc(Br)c2)N(CCc2ccccc2)C(=O)CN1C1CCCCC1 (centres undefined) | -33.1* | -0.6 | -1.8 | 5.8 | -1.0
CC(=O)N1CCCc2cc(S(=O)(=O)N3CCCC(C(=O)Nc4cccc(F)c4)C3)ccc21 (centres undefined) | 12.7 | 0.1 | 1.2 | 10.7 | -9.0
CCN1CCN(C(=O)c2cnn(-c3cccc(Cl)c3)c2C2CCN(C(=O)OC(C)(C)C)CC2)CC1 | 2.7 | 1.8 | 3.2 | 37.3* | -3.5
CC1CCC(=NNc2ccc(C(F)(F)F)cc2[N+](=O)[O-])CC1 (centres undefined) | 7.5 | 0.3 | 4.4 | -0.6 | 0.6
CCOc1ccc2[nH]c(=O)c(CN(Cc3cccs3)Cc3nnnn3C(C)(C)C)cc2c1 | -30.1* | -0.7 | 1.1 | -4.2 | -0.1
FC(F)(F)c1ccc(NC(=S)NCc2ccccc2)cc1 | -37.4* | 0.1 | 21.8 | -6.5 | -7.6
O=[N+]([O-])c1ccc2nc(SCc3cn4ccccc4n3)[nH]c2c1 | -16.5 | -0.3 | 2.5 | -5.3 | -0.3
CN(C)/N=C/c1ccc([N+](=O)[O-])cc1[N+](=O)[O-] | -2.7 | -1.0 | 3.8 | -1.5 | -7.7
CC(=O)N(C1=C(O)c2ccccc2C(=O)C1=O)C1CCCCC1 | -38.5* | 0.4 | 0.3 | -9.0 | -1.1
COc1ccccc1CNC(=O)C1CCN(Cc2nc(-c3ccc(OC)c(OC)c3)oc2C)CC1 | -4.5 | -0.2 | 1.0 | 19.6 | -4.1
CCOc1ccc(CCNC(=O)COC(=O)c2ccc(C)s2)cc1OCC | 2.3 | 0.6 | 0.7 | -10.6 | 9.7
CCCCNS(=O)(=O)c1ccc(NC(=O)c2c(-c3ccccc3)noc2C)cc1 | -19.3 | -0.5 | 27.4 | -1.5 | -6.7
Oc1ccc(N=Nc2n[nH]c(-c3ccc(Br)cc3)n2)cc1 | -39.0* | -0.1 | 1.1 | 9.0 | 5.8
Cc1ccc(CCNC(=O)c2nn(C)c3c2CSc2ccccc2-3)cc1 | 4.7 | 0.3 | 0.7 | -0.7 | -0.3
CCCOc1ccc(N2C(=O)CC(N3CCC(O)(c4cccc(C(F)(F)F)c4)CC3)C2=O)cc1 (centres undefined) | -32.4* | 0.0 | 2.3 | -1.3 | 0.7
COc1ccc(OC)c(/C=C2\NC(=O)NC2=O)c1 | 2.3 | -0.8 | 4.0 | -2.4 | 12.8
Nc1ccn(CC(=O)N[C@H](CO)Cc2c[nH]c3ccccc23)c(=O)n1 | -34.0* | 0.0 | 1.3 | -1.3 | -3.9
CCN(CC)CCCNC(=O)c1cn(CC)c2ccc(S(=O)(=O)N(C)C3CCCCC3)cc2c1=O | 15.1 | 0.2 | 1.8 | 4.1 | -0.1
O=C1N/C(=N\S(=O)(=O)Cc2ccccc2)S/C1=C/c1cc([N+](=O)[O-])ccc1O | 80.5 | 102.2* | 267.1* | 48.9* | 22.4
COc1ccnc(N2CCN(c3ccc(Cl)cc3)CC2)c1C#N | -30.6* | 1.2 | 6.8 | -2.6 | -4.3
CCOC(=O)c1c(C)[nH]c(C(=O)OCc2ccccc2F)c1C | 7.4 | -0.5 | 30.6* | 19.1 | 9.4
O=C(NCc1ccccc1CN1CCCC1)C1CCN(S(=O)(=O)c2ccc(F)c(F)c2)CC1 | -16.7 | 0.6 | 0.7 | -8.8 | -10.0
SMILES | D1 antag | TRHR ag | D1 ag | TRHR PAM | D1 potentiator
CCCn1c(-c2nonc2N)nc2ccccc21 | -61.9* | 0.3 | 0.9 | -4.0 | -7.3
CCc1ccc(N2CC(c3nnc(NC(=O)c4ccco4)s3)CC2=O)cc1 (centres undefined) | 3.0 | -0.2 | -0.6 | -0.6 | 1.6
O=C(c1noc2c1CCCCC2)N1CCN(c2cccc(C(F)(F)F)c2)CC1 | -2.8 | 1.7 | 13.1 | -3.9 | -3.0
COc1ccccc1CNC(=O)C1CCN(S(=O)(=O)N2CCCCC2)CC1 | 6.7 | 0.2 | 0.5 | -2.5 | -3.7
Cc1ccc(-c2nc(S(=O)(=O)c3ccc(C)cc3)c(SCC(=O)Nc3ccc(F)cc3)o2)cc1 | -60.9* | 0.7 | 2.7 | -1.4 | 0.1
O=C(NC1=NCCS1)c1cc(Cl)ccc1Cl | 4.5 | 0.2 | 5.1 | 38.9* | -2.8
CC1(c2ccc(OC(F)F)cc2)NC(=O)N(CC(=O)Nc2cccc(F)c2)C1=O (centres undefined) | -60.8* | 11.8 | 60.0* | 0.7 | -6.5

Compound activity: PubChem, National Center for Advancing Translational Sciences (NCATS)
